Compound activity from PubChem BioAssay.
Anesthetic bind: qHTS Assay for Identification of Novel General Anesthetics; Potency, µM (top dose mostly 77.5 µM), for the others: at the top dose activity change, negative = displacement, actives largely listed as inhibitors; hit rate 0.074% among 350,000; Ferritin light chain (Equus caballus), P02791; AID 485281, 2010; apoferritin/1-aminoanthracene competitive binding, fluorescence; also: potency is read from the fitted curve at half-maximal effect; % is scaled to controls: 0 for no effect and ±100 for the full control effect; nearly all actives have a fitted effect of over 20% in size
Target sequence (P02791 2-175 limits assumed): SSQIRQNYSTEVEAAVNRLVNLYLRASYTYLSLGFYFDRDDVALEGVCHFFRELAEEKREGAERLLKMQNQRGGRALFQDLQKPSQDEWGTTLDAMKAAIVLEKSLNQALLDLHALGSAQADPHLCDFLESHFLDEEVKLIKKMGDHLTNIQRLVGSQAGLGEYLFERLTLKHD
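Concentration-response curves derived by four-parameter Hill fitting of normalized fluorescence, where compounds displaced 1-AMA from 10 uM horse apoferritin following a brief 10 min room-temperature incubation; propofol titration acted as positive control.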
TrxR1 substrate: qHTS Assay for Substrates of Mammalian Selenoprotein Thioredoxin Reductase 1 (TrxR1): qHTS | Thioredoxin reductase 1, cytoplasmic (Rattus norvegicus), O89049 | purified TrxR1 substrate turnover, NADPH consumption readout | Potency, µM (top dose mostly 114 µM), without a hit: top-dose activity change, negative = substrate turnover | hit rate 0.01% among 390,000 | AID 588456, 2011; also: potency is read from the fitted curve at half-maximal effect; % is scaled to controls: 0 for no effect and ±100 for the full control effect; nearly all actives have a fitted effect of over 50% in size
Target sequence (O89049 whole entry, looked up): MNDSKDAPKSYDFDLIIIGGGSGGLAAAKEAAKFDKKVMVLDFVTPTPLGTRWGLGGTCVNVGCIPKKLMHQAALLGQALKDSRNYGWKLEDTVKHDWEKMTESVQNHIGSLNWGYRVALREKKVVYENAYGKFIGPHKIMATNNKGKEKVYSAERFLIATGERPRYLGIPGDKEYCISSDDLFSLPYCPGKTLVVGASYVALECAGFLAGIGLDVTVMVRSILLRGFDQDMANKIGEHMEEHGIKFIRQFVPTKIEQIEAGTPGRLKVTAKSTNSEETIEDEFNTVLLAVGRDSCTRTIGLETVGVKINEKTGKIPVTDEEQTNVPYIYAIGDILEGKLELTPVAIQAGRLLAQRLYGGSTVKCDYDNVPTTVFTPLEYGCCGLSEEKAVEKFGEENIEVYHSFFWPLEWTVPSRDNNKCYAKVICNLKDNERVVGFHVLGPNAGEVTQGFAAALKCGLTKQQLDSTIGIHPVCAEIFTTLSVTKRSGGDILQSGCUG
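Rat TrxR1, dispensed at 90 nM, was prereduced with 400 uM NADPH (final) for 5 min at ~22 deg C, then incubated with compound 15 min before 400 uM selenite. A first-read NADPH fluorescence drop versus no-compound background flagged substrates.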
12-LOX inh: Primary qHTS assay for inhibitors of human arachidonate 12S-lipoxygenase (ALOX12): Round 2 | purified 12hLO, xylenol orange hydroperoxide absorbance | Potency, µM (highest dose often 108 µM), for the others: at the highest dose activity change, negative = inhibition, most hits filed as inhibitors | hit rate 1.1% among 580,000 | AID 1671190, 2021; also: potency is read from the fitted curve at half-maximal effect; % is scaled to controls: 0 for no effect and ±100 for the full control effect
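Purified human 12hLO (150 nM final) in 25 mM Hepes, 0.01% Triton X-100, pH 7.0 was preincubated 15 min at room temperature with compound. Then 40 uM arachidonic acid was added, 30 min. Hydroperoxide was read by Fe-XO absorbance ratio 573/405 nm.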
TrxR1 inh: qHTS Assay for Inhibitors of Mammalian Selenoprotein Thioredoxin Reductase 1 (TrxR1): qHTS; Potency, µM (top dose mostly 114 µM), for inactives: top-dose activity change, negative = inhibition, actives largely listed as inhibitors; Thioredoxin reductase 1, cytoplasmic (Rattus norvegicus), O89049; hit rate 1% among 390,000; recombinant rTrxR1, NADPH fluorescence consumption, selenite substrate; also: potency is read from the fitted curve at half-maximal effect; % is scaled to controls: 0 for no effect and ±100 for the full control effect; nearly all actives have a fitted effect of over 65% in size
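Rat TrxR1 (90 nM in the dispensed reagent) was pre-reduced with 400 uM NADPH for 5 min at room temperature, then incubated with compound for 15 min. After 400 uM selenite was added, NADPH fluorescence (Ex 340/Em 450 nm) was followed for 8 min.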
IDH1 R132H inh: qHTS for Inhibitors of mutant isocitrate dehydrogenase 1 (IDH1): qHTS; Isocitrate dehydrogenase [NADP] cytoplasmic (Homo sapiens), O75874; IDH1-R132H enzyme, NADPH consumption, diaphorase/resazurin fluorescence; Potency, µM (titrated, usually from 76.6 µM), without a hit: at the highest dose activity change, negative = inhibition, hits mostly inhibitors; hit rate 0.093% among 390,000; also: potency is read from the fitted curve at half-maximal effect; % is scaled to controls: 0 for no effect and ±100 for the full control effect; nearly all actives have a fitted effect of over 65% in size
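IDH1-R132H (0.5 ug/mL) preincubated 30 min with compound, then NADPH (0.016 mM) and alpha-KG (2 mM) added; 80 min at RT, pH 7.5. Remaining NADPH coupled via diaphorase/resazurin to fluorescence (540/590 nm); concentration-response curves normalized to no-enzyme control.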
Glioma ERSR ind: qHTS for Inducers of the Endoplasmic Reticulum Stress Response (ERSR) in Human Glioma: qHTS; U87-MG GRP78 promoter luciferase reporter, 16 h; Potency, µM, without a hit: at the top dose activation, usual class: activators; hit rate 0.02% among 420,000; AID 602332, 2012; also: potency is read from the fitted curve at half-maximal effect; series mostly up to about 76 µM; % of control where 0% means no effect; nearly all actives have a fitted effect of over 35% in size
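Stably transfected U87-MG human glioma cells carrying a GRP78-based luminescent sensor were seeded at 1000 cells/well, pin-dosed with compounds and incubated 16 h. Luciferase reagent was then added, and end-point luminescence was read after 10 min at room temperature.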
Resorufin autofl: qHTS for Inhibitors of mutant isocitrate dehydrogenase 1 (IDH1): Cherrypicks Autofluorescence Interference; shares compounds with IDH1 R132H inh; inhibition of signal, % at 51.2 µM; Resorufin detection reagent fluorescence interference, cell-free; 750 tested, under 10 active; AID 623980, 2012;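 also: 0% = wells with normal resorufin and full inhibition = wells lacking resorufin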
IDH1 WT: qHTS for Inhibitors of mutant isocitrate dehydrogenase 1 (IDH1): Cherrypicks in WT IDH1; hit rate 9% among 750; WT IDH1 enzyme, NADPH diaphorase/resazurin fluorescence; Potency, µM (series often up to 115 µM), for inactives: at the highest dose activity change, negative = inhibition, most hits filed as inhibitors; shares compounds with IDH1 R132H inh;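 also: potency is read from the fitted curve at half-maximal effect; 0% = full WT IDH1 enzyme control and full inhibition = no enzyme wells; nearly all actives have a fitted effect of over 55% in size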
IDH1 R132H conf: qHTS for Inhibitors of mutant isocitrate dehydrogenase 1 (IDH1): Confirmation of Cherrypicks. shares compounds with IDH1 R132H inh. IDH1 R132H enzyme, NADPH diaphorase/resazurin fluorescence. Potency, µM (doses to about 76.6 µM), for the others: top-dose activity change, negative = inhibition, hits mostly inhibitors. hit rate 83% among 750; also: potency is read from the fitted curve at half-maximal effect; nearly all actives have a fitted effect of over 50% in size
* = called active by the depositor; u = inconclusive; x = no result given; [ ] = remark or other dose. Rows were chosen to be rich in hits. Some 1.7% of all compounds tested hit in one or more screens of this group. Calls follow the shape of the dose curve; as a rule, active = well fitted curve in the direction sought with a large enough effect; inconclusive = small, poorly fitted or top-dose-only effect, or another doubt; inactive = no such curve, though single readings can be large; an effect the other way counts as inactive or inconclusive.

SMILES	Anesthetic bind	TrxR1 substrate	12-LOX inh	TrxR1 inh	IDH1 R132H inh	Glioma ERSR ind	Resorufin autofl	IDH1 WT	IDH1 R132H conf
C#CCNC(=O)c1nc(-c2cccc(F)c2)c2cnccn12	x	x	8.2%[176 µM]	x	x	x	x	x	x
COc1ccc(-c2cc3nc(C4CCN(C(=O)OC(C)(C)C)CC4)c(C(=O)O)cn3n2)cc1	9.1%	15.1%	-8.0%	2.4%	20.7µM*	-3.5%	-5.5	79.4µM*	15.8µM*
Cc1c(NC(=O)c2ccc(C(=O)Nc3c(C)n(C)n(-c4ccccc4)c3=O)cc2)c(=O)n(-c2ccccc2)n1C	1.3%	2.3%	3.0%	36.8%[2.29 µM]	-5.3%	-3.1%	x	x	x
Cc1ccc(N2C(S)=C(C#N)C(=O)NC2c2cccs2)cc1 (centres undefined)	-9.9%	-4.5%	u	-14.7%	52.1µM*	1.4%	3.7	20.4%	u
Cc1ccccc1S(=O)(=O)N1CCC(Cc2nncn2C)CC1	x	x	28.5%	x	x	x	x	x	x
Cc1ccc2c(c1)c1ncnc(N3CCOCC3)c1n2C	172.2%	375.7%	0.0%	-9.7%	2.5%	4.6%	x	x	x
Fc1ccc(Nc2ccnc(-c3ccccc3C(F)(F)F)n2)cc1	x	x	u	x	x	1.3%	x	x	x
COc1c(CC=C(C)C)cc(C2CC(=O)c3c(O)cc(O)cc3O2)cc1CC=C(C)C (centres undefined)	u	25.6%	u	u	35.5µM*	-9.1%	-0.5	39.8µM*	25.1µM*
Cn1c2ccccc2c2ccc3c(c21)C(=O)C=CC3=O	x	15.3%[11.4 µM]	u	-70.8%[57.1 µM]	23.3µM*	-2.5%	-0.1	-30.0%	10µM*
O=C1c2[nH]nc(-c3ccccc3O)c2C(c2cccc(OCc3ccccc3)c2)N1CCCO (centres undefined)	65.0%	-1.5%	6.6%	5.9%	44.7µM*	16.8%	-11.4	u	39.8µM*
O=C(O)c1cccnc1CN1CCCC(c2nc(-c3ccccc3)no2)C1 (centres undefined)	x	x	22.3%	x	x	x	x	x	x
CC(C(=O)Nc1cc([N+](=O)[O-])ccc1Cl)N1CCN(c2ccc(O)cc2)CC1 (centres undefined)	-16.8%	-9.5%	u	-13.8%	7.2%	-3.7%	x	x	x
CCOC(=O)c1oc2cc(OC(C)=O)ccc2c(=O)c1-c1ccc(OC)c(OC)c1	-16.3%	-6.0%	-20.3%	-5.3%	29.3µM*	1.7%	-3.1	4.7%	25.1µM*
c1cc(-c2sc(-c3ccncc3)c(-c3ccncc3)c2-c2ccncc2)ccn1	2.3%	2.5%[57.1 µM]	u	4.6%[57.1 µM]	u	-4.6%	0.2	u	28.2µM*
C#CC(=O)N(c1cc(OC)ccc1OC)C(C(=O)NC1CCCC1)c1cccs1 (centres undefined)	-18.6%	-2.2%	x	1µM*	u	-14.0%	-6.9	11.4%	44.7µM*
CCNC(=O)Nc1ccc([C@@H](O)[C@H]2COCC(=O)N2Cc2ccccc2)cc1	x	x	6.8%[176 µM]	x	x	x	x	x	x
Cc1ccc(-c2n[nH]c3c2C(c2ccccc2)N(c2ccc(C(=O)O)cc2)C3=O)cc1 (centres undefined)	-4.4%	2.1%	u	4.0%	52.1µM*	-3.9%	-2.5	-23.0%	28.2µM*
Cc1ccccc1N1C(=O)Cc2ccccc2C1=O	0.3%	5.0%	-8.0%	u	-4.1%	-1.6%	x	x	x
COC(=O)c1sccc1NC(=O)CC(C)(C)CC(=O)O	x	x	-6.3%	x	x	x	x	x	x
CC[C@H]1CN(C(=O)c2ccc(F)cc2)CC[C@H]1CC(=O)NC(C)C	x	x	21.1%[176 µM]	x	x	x	x	x	x
CC(=O)NS(=O)(=O)c1ccc(N=c2ssc3c2-c2cc(C)ccc2NC3(C)C)cc1	-8.0%	-3.5%	u	0.9%	u	-1.5%	2.2	3.9%	44.7µM*
Cc1ccccc1N(C(=O)c1snc(C(N)=O)c1N)C(C(=O)NC1CCCC1)c1ccco1 (centres undefined)	3.6%	51.0%	7.5%	-4.8%	u	1.5%	1.8	12.6%	39.8µM*
O=C(NC1CCCC1)C(c1ccccc1)N(C(=O)c1csnn1)c1ccccc1F (centres undefined)	-1.6%	-12.5%	23.2%	-17.7%	u	-4.0%	-6.5	-2.1%	25.1µM*
CCNC(=O)NC(=O)C(C)OC(=O)c1oc2ccccc2c1CSC1CCCCC1 (centres undefined)	-3.3%	-1.2%	1.1%	4.5%	u	-2.3%	-0.9	0.0%	31.6µM*
O=C(COC(=O)c1ccc(F)c([N+](=O)[O-])c1)NC(=O)NCc1ccccc1	x	-4.0%	386.0%	u	46.5µM*	-11.8%	-7.7	-13.7%	28.2µM*
c1ccc(C[n+]2csc3ccccc32)cc1	-22.4%	3.1%	u	42.8%	7.5%	0.8%	x	x	x
COc1ccc(OCC(=O)Nc2c(C(=O)N3CCN(C)CC3)oc3ccccc23)cc1	-4.1%	2.3%[57.1 µM]	-3.9%	11.6%[57.1 µM]	0.0%	-2.3%	x	x	x
CC(=O)c1cccc(N(C(=O)c2ccco2)C(C(=O)NC2CCCC2)c2ccccc2F)c1 (centres undefined)	-23.6%	0.8%	18.9%	-3.8%	23.3µM*	-4.0%	-0.8	4.3%	11.2µM*
CC(=O)C1=C(c2ccc(Cl)c(Cl)c2)N(C(C)=O)n2c(C)nnc2S1	-14.0%	4.9%[57.1 µM]	-14.4%	-10.1%[57.1 µM]	44.7µM*	u	-0.1	314.2%	39.8µM*
